Sampled rows, rich in hits. Any-hit rate of the full collection: about 1.2%.
Avidin fluor – compound fluoresces at 488/530 nm on avidin beads | fluorescence (KMESF) at 10 µM | compound fluorescence 488/530 nm, flow cytometry; active compounds read high | AID 1775 | actives 0.38% (n = 220,000); in the data active = fluorescence above about 47
RGS7-Gao reg – regulators of human RGS7-Galphao interaction. AID 1439. actives 0.35% (n = 220,000). P09471. Multiplexed bead flow cytometry, RGS7-Galphao binding; actives lie on both sides. binding response (% of control), % at 10 µM; in the data active = binding response below about 49% or above about 150%; inconclusive = no clear call, values can overlap the other calls; inactive = in between;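 also: fluorescent Galphao held in activated GDP-AlF4 state binding bead-coupled RGS7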
GSH bead fluor – GSH bead compound fluorescence profile | GSH beads flow cytometry, compound fluorescence 488/530 nm; active compounds read high | fluorescence (KMESF) at 10 µM | actives 0.25% (n = 190,000); in the data active = fluorescence above about 89;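 also: glutathione beads carrying GST-tagged Bcl family fusion proteins plus one bare bead set; values are compound well signal with DMSO vehicle wells as background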
RGS4-Gao reg – modulates binding of RGS4 to human Galphao. Multiplexed bead flow cytometry; actives lie on both sides. P09471. binding response (% of control), % at 10 µM. actives 0.33% (n = 220,000); in the data active = binding response below about 49% or above about 150%; inactive = in between;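 also: fluorescent Galphao activated with aluminum fluoride binding bead-coupled RGS4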
RGS16-Gao HTS – modulates binding between human RGS16 and Galphao | O15492+P09471 | bead-based flow cytometry RGS16-Galphao binding, fluorescence; actives lie on both sides | binding response (% of control), % at 10 µM | actives 0.38% (n = 220,000) | AID 1441;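 also: Galphao activated by GDP with aluminum fluoride before binding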
Target sequence (O15492 whole entry, looked up): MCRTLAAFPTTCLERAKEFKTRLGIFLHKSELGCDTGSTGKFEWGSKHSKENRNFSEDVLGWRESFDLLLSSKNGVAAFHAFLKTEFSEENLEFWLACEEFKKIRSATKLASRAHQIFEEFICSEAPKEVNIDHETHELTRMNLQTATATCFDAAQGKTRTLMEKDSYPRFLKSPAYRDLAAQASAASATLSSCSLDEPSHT
Target sequence (P09471 whole entry, looked up): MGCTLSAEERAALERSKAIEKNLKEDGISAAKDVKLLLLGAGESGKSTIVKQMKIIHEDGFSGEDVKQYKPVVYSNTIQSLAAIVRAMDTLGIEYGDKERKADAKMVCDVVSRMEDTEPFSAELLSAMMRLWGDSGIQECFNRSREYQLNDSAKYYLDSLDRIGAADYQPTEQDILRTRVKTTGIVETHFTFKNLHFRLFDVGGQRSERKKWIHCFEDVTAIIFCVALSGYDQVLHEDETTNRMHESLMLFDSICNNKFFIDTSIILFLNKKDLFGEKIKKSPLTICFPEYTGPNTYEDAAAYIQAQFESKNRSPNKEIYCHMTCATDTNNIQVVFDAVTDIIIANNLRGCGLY
RGS8-Gao reg – regulators of human RGS8-Galphao interaction; response (percent of control binding), % at 10 µM; P09471; multiplexed bead flow cytometry, RGS8-Galphao binding; actives lie on both sides; actives 0.34% (n = 220,000); in the data active = response below about 60% or above about 140%; inactive = in between;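 also: Galphao activated as the GDP aluminium fluoride complex binding bead-coupled RGS8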
RGS4-Gao HTS – RGS4-Galphao interaction regulator (human) | actives 99% (n = 1,600) | RGS4–Galpha-o binding response, % at 10 µM | shares compounds with RGS16-Gao HTS | multiplexed bead flow cytometry, RGS–Galpha-o binding;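 also: fluorescently labeled Galpha-o bound to GDP with aluminium fluoride binding biotinylated RGS beads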
Biotin-avidin – biotin-avidin bead binding disruption counter-screen. shares compounds with RGS16-Gao HTS. streptavidin beads, fluorescein-biotin binding, flow cytometry. inhibition, % at 10 µM. 1,700 tested, under 10 active;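 active = inhibition above 50%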;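 also: median green fluorescence of gated singlet beads compared with DMSO control wells; 0% = DMSO wells and 100% = complete loss of bead fluorescence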
RGS8-Gao single – confirmation of regulators of human RGS8-Galphao interaction; actives 3% (n = 1,700); bead-based flow cytometry RGS8-Galphao binding, fluorescence; actives lie on both sides; AID 1836; shares compounds with RGS16-Gao HTS; binding response (% of control), % at 10 µM; in the data active = binding response below about 72% or above about 130%; inactive = in between;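 also: Galphao activated as GDP AlF4 complex before binding bead RGS8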
RGS7-Gao single – RGS7-Galphao interaction regulation, single point confirmation; shares compounds with RGS16-Gao HTS; bead-based flow cytometry RGS7-Galphao binding; actives lie on both sides; response (percent of control binding), % at 10 µM; actives 7.8% (n = 1,700); AID 1837; in the data active = response below about 75% or above about 130%; inactive = in between;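 also: fluorescent Galphao activated with GDP and aluminum fluoride binding bead-coupled RGS7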
RGS16-Gao single – confirmation of regulators of human RGS16-Galphao interaction. shares compounds with RGS16-Gao HTS. bead-based flow cytometry, RGS16-Galphao binding; actives lie on both sides. response (% of control binding), % at 10 µM. actives 4% (n = 1,700); in the data active = response below about 74% or above about 130%; inactive = in between;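 also: Galphao activated as the GDP aluminium fluoride complex binding bead-coupled RGS16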
RGS4-Gao confirm – RGS4-Galphao interaction regulation, single point confirmation | shares compounds with RGS16-Gao HTS | RGS4-Galphao binding, multiplexed bead flow cytometry; actives lie on both sides | binding response (% of control), % at 10 µM | actives 4% (n = 1,700); in the data active = binding response below about 74% or above about 130%; inactive = in between
RGS19-Gao conf – confirmation of regulators of human RGS19-Galphao interaction; shares compounds with RGS16-Gao HTS; bead-based flow cytometry RGS19-Galphao binding; actives lie on both sides; response (percent of control binding), % at 10 µM; actives 5% (n = 1,700); AID 1841; in the data active = response below about 50% or above about 160%; inactive = in between;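 also: 100% = no compound control and 0% = blank background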
* hit, by the source's call; i = inactive; ? = inconclusive; · = not tested or not shown; [ ] = another dose, or the depositor's remark. Unless noted, no rule for the calls is given here.

SMILES	Avidin fluor	RGS7-Gao reg	GSH bead fluor	RGS4-Gao reg	RGS16-Gao HTS	RGS8-Gao reg	RGS4-Gao HTS	Biotin-avidin	RGS8-Gao single	RGS7-Gao single	RGS16-Gao single	RGS4-Gao confirm	RGS19-Gao conf
C/C(=N\NC(=O)Cn1ccc(C(F)(F)F)n1)c1ccco1	25	99.6	21	100.7	102.9	101.5	·	·	·	·	·	·	·
C(=C\c1ccccc1)/CSc1nc2ncccc2[nH]1	6	?	·	100.0	100.7	98.0	·	·	·	·	·	·	·
COc1cc([N+](=O)[O-])cc2sc(NC(=O)c3c(F)cccc3F)nc12	11	96.5	13	96.7	90.8	97.6	·	·	·	·	·	·	·
CC1CCN(CCCn2c(SCC(=O)Nc3ccccc3Cl)nc3ccccc3c2=O)CC1	11	126.8	15	119.5	265.4	145.0*[activator]	119.5*	-0.1	101.9	106.3	102.7	102.6	104.3
Cc1cc(C)c2c(CC(=O)NC(C)C)coc2c1	20	142.7	16	141.4	160.2	151.3*[activator]	141.4*	-0.1	102.3	96.5	101.7	98.9	85.0
COc1ccc(N=C(C)C2=C(O)c3ccccc3C2=O)cc1	12	103.8	9	102.0	93.7	100.4	·	·	·	·	·	·	·
CCC(CC)=N/N=C/c1c(O)n(CC)c2cc(C3=NNC(=O)CC3)ccc12	12	77.0	16	80.2	24.5*	66.8	80.2*	0.7	104.7	100.3	110.2	99.9	109.5
O=C(CN1CCN(Cc2ccc(Cl)cc2)CC1)N/N=C/c1cccs1	8	?	·	97.0	97.7	98.1	·	·	·	·	·	·	·
CCC(=O)NC(c1ccc(C)cc1)c1cc([N+](=O)[O-])c2cccnc2c1O (stereo not drawn)	1	71.9	9	67.6	13.3	57.7*	67.6*	0.3	89.4	89.1	84.8	95.1	41.6*
CCCNC(=O)Cn1sc2nc(C)cc(C)c2c1=O	2	?	·	78.2	15.5*	60.0	78.2*	0.0	52.2*	69.5*	9.1*	73.3*	3.9*
Cc1cc(C)c(S(=O)(=O)Nc2ccc(O)cc2)c(C)c1	7	117.7	15	126.2	292.8	141.2*[activator]	126.2*	0.5	100.1	99.0	101.4	100.6	99.4
Cn1c(C(=O)NCc2ccccc2)cc2oc3ccccc3c21	12	115.5	27	109.7	·	114.5	·	1.7	99.7	96.9	98.7	100.5	98.9
CCS(=O)(=O)CCSC1OC(COC(C)=O)C(OC(C)=O)C(OC(C)=O)C1OC(C)=O (stereo not drawn)	6	86.8	24	90.1	78.0	96.9	·	·	·	·	·	·	·
O=C(Cc1cccs1)N/N=C/C(Cl)=C/c1ccccc1	8	96.1	12	99.5	103.5	101.5	·	·	·	·	·	·	·
COC(=O)C(NC(C)=O)(Nc1nc2ccc(S(C)(=O)=O)cc2s1)C(F)(F)F (stereo not drawn)	3	94.0	57	97.5	-17.6*	91.8	97.5*	·	·	·	·	·	·
CCOc1c(Br)cc(/C=C2/SC(=O)N(CC(=O)N3CCCC3)C2=O)cc1OC	2	83.0	38	81.3	6.7	76.4	·	·	·	·	·	·	·
